Results as given in PubChem BioAssay (NCATS).
Results filed as inconclusive are left out. Calls of active or inactive are those of the source. Calls follow the shape of the dose curve; as a rule, active = well fitted curve in the direction sought with a large enough effect; inconclusive = small, poorly fitted or top-dose-only effect, or another doubt; inactive = no such curve, though single readings can be large; an effect the other way counts as inactive or inconclusive.

Key:
[1] = target: Calcium and integrin-binding protein 1 (Homo sapiens) (UniProt Q99828); test: Primary qHTS for Identification of Calcium Integrin Binding Protein 1 (CIB1) Competitor (AID 1508620); conditions: CIB1-GST / FITC-alphaIIb peptide fluorescence polarization; series mostly up to 57.7 µM;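 also: GST tagged CIB1 binding a fluorescein labelled alphaIIb integrin peptide tracer; top concentration of the series differs between compounds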
Sequence of Calcium and integrin-binding protein 1 (Homo sapiens) (Q99828 whole entry, looked up): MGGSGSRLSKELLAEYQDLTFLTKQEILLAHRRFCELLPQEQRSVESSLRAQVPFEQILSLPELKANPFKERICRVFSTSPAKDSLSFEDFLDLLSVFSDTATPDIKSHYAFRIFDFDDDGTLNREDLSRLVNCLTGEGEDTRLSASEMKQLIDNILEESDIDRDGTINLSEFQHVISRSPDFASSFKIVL
Outline: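 CIB1-GST (1 uM final) and compound incubated 15 min at room temperature before adding FITC-alphaIIb peptide tracer (100 nM final). Competition for binding read by fluorescence polarization (ex 480, em 540) after another 15 min at room temperature.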

[2] = Primary qHTS for inhibitors of nuclear receptor binding SET domain protein 2 (NSD2) in an isogenic RCH-ACV NSD2 p.E1099K mutant (9B) (AID 1645876); conditions: RCH-ACV NSD2 E1099K (9B) viability, CellTiter-Glo, 72 h; series mostly up to 44.9 µM; also: nearly all actives have a fitted effect of over 70% in size
[3] = Primary qHTS for inhibitors of nuclear receptor binding SET domain protein 2 (NSD2) in an RCH-ACV wild type WT cells (2C) (AID 1645877); conditions: RCH-ACV (leukaemia line) NSD2 WT (2C) viability, CellTiter-Glo, 72 h; series mostly up to 44.9 µM; also: nearly all actives have a fitted effect of over 70% in size

Measured: Potency

C=CC1(C)C=C2CC[C@H]3[C@@](C)(C(=O)O)CCC[C@]3(C)C2CC1 (some centres undefined)
inactive: all assays above

COC1OC(=O)C2=C1C1(C)CCCC(C)(C)C1CC2O (centres undefined)
inactive: all assays above

COc1cc(C(CO)CO[C@@H]2O[C@H](CO)[C@@H](O)[C@H](O)[C@H]2O)ccc1O (some centres undefined)
inactive: all assays above

COc1cc([C@H]2OC[C@](O)(Cc3ccc(O[C@@H]4O[C@H](CO)[C@@H](O)[C@H](O)[C@H]4O)c(OC)c3)[C@@H]2CO)ccc1O
inactive: all assays above

COc1ccc(/C=C/C(N)=O)cc1OC
inactive: all assays above

CC(C)C1NC(=O)C2CCCN2C1=O (centres undefined)
inactive: all assays above

C=CCC1=C[C@]2(OC)[C@H](C)[C@@H](c3ccc(OC)c(OC)c3)O[C@]2(OC)CC1=O
inactive: all assays above

C[C@@H]1C[C@@H](O)[C@@]23CO[C@]2(CO)C[C@@H](O)CC3[C@@]12CC(c1ccoc1)OC2=O (some centres undefined)
inactive: all assays above
